In PubChem BioAssay AID493004 (Broad Institute, 2010):
Among all 2,300 compounds or so, fewer than 10 were called active.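 How the source made its calls: active means Signal drops as the depositor expects, and the fitted half-maximal dose is no more than ten times the top valid tested dose; inconclusive means Poor fit, or a flat curve whose signal drops by 30% to 70%; inactive means the rest.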 The list is a sample of the results.

Assay: Mot1-301 yeast growth enhancement – whole organism, S. cerevisiae, ATP luminescence, cherry-picked samples, SUMO pathway inhibitor project, dose response (AID 493004);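 further: more negative values mean stronger growth rescue toward the control strain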
Details: S. cerevisiae Mot1-301 galactose growth, 24 h, -100 = growth of slx-deleted rescue strain; series mostly up to 42 µM; growth activity, percent: at the top concentration

Growth activity, percent, inactive:
Cc1ccc(CC2CC(=O)N(c3ccc4c(c3)OCCO4)C2=O)cc1 (centres undefined) 0.704%, O=C(CCc1ccccc1)NNC(=O)c1ccc(Br)cc1 0.114%, Cc1ccc(N2C(=O)C3N=NN(CC(=O)N4N=C(c5cccc6ccccc56)CC4c4ccccc4)C3C2=O)cc1 (centres undefined) -0.371% [at 21 µM], CC1CCN(Cc2nc3c(c(=O)n(C)c(=O)n3C)n2CCc2ccccc2)CC1 0.393%, COc1cc(CNCc2ccc3c(c2)OCO3)c([N+](=O)[O-])cc1OC -0.272%, O=C(Nc1ccccc1N1CCN(c2ccccc2)CC1)c1cccc(F)c1 0.465%, N#CC(C#N)=CN=c1ccn(Cc2ccc(Cl)cc2Cl)cc1 -0.244%, Cc1cccc(C)c1NC(=O)C(Cl)C(=O)c1ccccc1 (centres undefined) -0.886%, Cc1cc(C)cc(NC(=O)C2CCCN(S(=O)(=O)c3ccc4[nH]c(=O)ccc4c3)C2)c1 (centres undefined) 0.0213%, Cc1cc(Br)ccc1NC(=O)c1cnc(N2CCN(c3ccccn3)CC2)c2ccccc12 -0.0868%, Cc1ccc2c(c1)C(O)(CC(=O)c1cccnc1)C(=O)N2 (centres undefined) 2.04%, COc1ccc(OCCC(=O)c2ccc(OC)cc2)cc1 -0.453%, CCN(CC)C(=O)CSc1nnc(CNc2ccc(F)cc2)n1Cc1ccco1 0.692%, O=Cc1ccc(Oc2cccc(C(F)(F)F)c2)nc1 1.08%, Cc1cc(C)cc(C(=O)NC(CC(N)=O)c2ccc(N3CCC(N4CCCCC4)CC3)c([N+](=O)[O-])c2)c1 (centres undefined) 0.0478%, CCCC(=O)N(CCN1CCOCC1)c1nc2ccc(OCC)cc2s1 -0.997%, CC1=CC(=O)C=CC1(C)C(Cl)(Cl)Cl (centres undefined) -0.27%, CCc1nc2ccccc2c(C(=O)OC2CCCCC2=O)c1C (centres undefined) 0.384%, COC(=O)c1cc2occc2n1Cc1nc(-c2ccccc2C)oc1C 0.0101%, CCC(C)[C@H]1COCCS(=O)(=O)N1Cc1ccc(C)cc1 (some centres undefined) 1.19%, Cc1nc2sc(C(c3ccco3)N3CCOCC3)c(O)n2n1 (centres undefined) 0.216%, COc1ccc(S(=O)(=O)N2CCOC2CNC(=O)C(=O)NCc2ccncc2)cc1C (centres undefined) -0.878%, O=C(NNS(=O)(=O)c1c(F)cc(F)c(Cl)c1F)C12CC3CC(CC(C3)C1)C2 0.101%, CCn1c(SCC(=O)N/N=C/c2ccccc2OCC(=O)O)nnc1-c1ccc(C(C)(C)C)cc1 0.393%, C=C(Cl)COC(=O)C1C2C=CC(C2)C1C(=O)O (centres undefined) 0.209%, CCOc1ccc(N(CC)S(=O)(=O)c2cccc3nsnc23)cc1 0.959%, CCC(CC)C(=O)Nc1ccc(S(=O)(=O)Nc2nccs2)cc1 -0.425%, O=c1c2c(ncn1Cc1ccccc1)nc1n2CCC1 0.472%, Cc1ccc(S(=O)(=O)CCC(=O)OCC(=O)N(C)C2CCS(=O)(=O)C2)cc1 (centres undefined) 0.59%, COc1cc(C(=O)OCC(=O)NC(C)CCc2ccccc2)cc(OC)c1OC (centres undefined) 0.668%, O=C(NCc1ccccc1Cl)C(=O)NCC1CCCN1S(=O)(=O)c1cccs1 (centres undefined) 0.497%, COc1cccc(NC(=O)c2nn(C34CC5CC(CC(C5)C3)C4)cc2[N+](=O)[O-])c1 -0.546%, CC(C)n1c(O)c(N=Nc2ccccn2)c2ccccc21 -0.2%, CCCCC1=CC2=CC(=O)C(C)(OC(=O)CC)C(=O)C2=CN1CCCOC(C)C (centres undefined) 0.305%, Cc1ccc(Nc2cc(C)nc3c(C)ccc([N+](=O)[O-])c23)cc1 -0.21% [at 21 µM], CCC1(CC)NC(=O)N(CC(=O)OCC(=O)NC(=O)c2ccccc2)C1=O 0.366%, CCN1CCCC1CNC(=O)Cn1cnc2ccc(S(=O)(=O)N3CCC(C)CC3)cc2c1=O (centres undefined) 0.281%, CN(C)/C(CN1CCCCC1)=C1\N=C(c2ccccc2)OC1=O 0.289%, COC(=O)c1sccc1NC(=O)CC1C(=O)NCCN1C(=O)Nc1ccc(F)cc1F (centres undefined) 0.228%, COc1cc(NC(=O)C2=CC(c3ccco3)=NS(=O)(=O)N2C)cc(OC)c1OC 0.784%, CN(C)C(=O)c1coc2nc3ccccc3nc12 -0.317%, O=C(Nc1nccs1)C1CCN(S(=O)(=O)c2ccc(Cl)c(C(F)(F)F)c2)CC1 0.725%, Cc1cccc(-[n+]2c(-c3cccc(Br)c3)[nH]c3nc4ccccc4nc32)c1 0.369%, COCCCN1C(=O)c2ccc(C(=O)Nc3ccc(OC)cc3OC)cc2C1=O 0.0149%, COc1ccc(/C=C(\C#N)C(=O)NCCCn2ccnc2)cc1 0.47%, Cn1c(C(=O)NCCc2ccsc2)cc2c(=O)n(C)c3ccccc3c21 -0.0901%, CN(NC(=O)c1ccccc1F)c1nc(C(F)(F)F)nc2ccccc12 -0.0289%, Cc1cc(C)c2c(Cn3ccnc3)cc(=O)oc2c1 -0.855%, COc1ccc(-c2cn(-c3ccc(C)cc3)c(=O)n2CC(=O)Nc2ccc(OC)c(OC)c2)cc1 -0.476%, O=C1CCC(=O)N1CCOP1(=O)COc2ccccc2OC1 0.0597%, CCOc1ccc(C(C(=O)NC2CCCC2)N(C(=O)c2snc(C(N)=O)c2N)C2CCCC2)cc1 (centres undefined) 0.138%, Cc1ccc(O)c(CNc2nc3ccccc3n2C)c1 -1.49%, NC(=O)c1cc(S(=O)(=O)N2CCCC2)ccc1OCc1ccc(F)cc1 0.587%, COc1ccccc1CSc1ncc(-c2ccc([N+](=O)[O-])cc2)[nH]1 0.458%, O=C(CP(=O)(c1ccccc1)c1ccccc1)N1CCOCC1 -0.11%, N#CC1=C(N)Oc2n[nH]c(CSc3ccccc3)c2C12C(=O)Nc1ccccc12 (centres undefined) -1.01%, COc1ccc(OC)c2c(N)c(C#N)c(C(F)(F)C(F)(F)F)nc12 -0.15%, COCCNC(=O)C(c1ccc(C)cc1)N(C(=O)CCC(=O)Nc1ccccn1)c1cccc(C)c1 (centres undefined) 0.909%, CC(C)c1cc(C(=O)N/N=C/C(Br)=C/c2ccccc2)n[nH]1 -1.59%, CCCc1cc(=S)n2c([nH]c3ccccc32)c1C#N -0.125%, CCOc1ccc(Cn2c(SCCCCC#N)nc3c2c(=O)n(C)c(=O)n3C)cc1OCC -0.0468%, COc1cccc(-n2c(SCC(=O)NC3CCCCC3)nc3n[nH]c(C)c3c2=N)c1 0.155%, Cc1ccc(C)c(S(=O)(=O)n2cnc3ccccc32)c1 0.365%, COc1ccc(C(=O)OCC(=O)c2ccc(C)c(S(=O)(=O)N3CCOCC3)c2)cc1OC 0.26%, Cc1cccc(N(C(=O)c2ccc(CN3CCOCC3)o2)C(C(=O)NC2CCCCC2)c2ccc(F)cc2)c1 (centres undefined) -1.09%, O=C(NC1CCCCC1)c1ccc2c(=O)n(CC3CCCO3)c(=O)[nH]c2c1 (centres undefined) 0.828%, CCOCCCNCc1ccc(OCc2ccc(F)cc2)c(OC)c1 0.161%, COc1cccc(CN(C)CC2CCCN(CCc3ccc(Cl)cc3)C2)c1OC (centres undefined) -0.0976%, COc1cccc(OC)c1C(=O)Nc1ccc2c(c1)n(C)c(=O)n2C 1.14%, COC(=O)/C=C\C(=O)Nc1cccc([N+](=O)[O-])c1 -2.9%, CC(C)Cc1nc(N2CCOCC2)c(C#N)c2c1CCC2 0.844%, COc1ccc(-c2[nH]nc3c2C(c2ccncc2)C(C#N)=C(N)O3)cc1 (centres undefined) -0.099%, COc1cc(CN2CCNC(=O)C2CC(=O)NCCc2ncccc2C)cc(OC)c1 (centres undefined) 0.3%, CC(C)CCNC(=O)Cn1c(=O)oc2cc(S(=O)(=O)N3CC(C)CC(C)C3)ccc21 (centres undefined) -0.44%, CCc1cc2c(=O)c(-c3ccc(F)cc3)c(C(F)(F)F)oc2cc1OCC(=O)O 0.415%, CCc1c(C)nc(N2CCN(Cc3ccccc3)CC2)[nH]c1=O -0.238%, Cc1cc(C)c(OCC(=O)N/N=C/c2ccco2)c(C)c1 -0.545%, CC1=NC2(CCCc3c2no[n+]3[O-])N(O)C1(C)C (centres undefined) 0.0904%, CCCCC(=O)N/N=C(\C)CC(=O)Nc1cc(Cl)ccc1OC -0.644%, CC(NC(=O)c1ccc(Cl)cc1)C(=O)N1CCCCC1 (centres undefined) 0.715%, CCc1ccccc1NC1c2ccccc2C(=O)N1c1cccnc1 (centres undefined) 0.194%, COc1ccccc1N1CCN(C(=O)C(=O)N/N=C/c2ccccc2F)CC1 0.325%, N#CC1=C(N)OC2=C(C(=O)CCC2)C1C1CC=CCC1 (centres undefined) 0.0415%, Cc1cc(C)c2nc(-c3cccnc3)cc(C(=O)Nc3ccc(S(=O)(=O)Nc4onc(C)c4C)cc3)c2c1 0.255%, CSc1nc2ccc(NC(=O)c3c(F)cccc3F)cc2s1 -0.719%, COc1ccccc1/C=C/C(=O)NC(=S)N1CCOCC1 0.614%, CCCCNC(=O)c1ccccc1NC(=O)C1=C(C)OCCS1 0.151%, C=CCC(NCCCO)c1cccc(OC)c1OC (centres undefined) 0.152%, O=C(OC1CCOC1=O)c1cccc(S(=O)(=O)Nc2ccc(F)cc2)c1 (centres undefined) 0.0867%, CCOC(=O)C1(Cc2cccc(OC)c2)CCCN(S(=O)(=O)c2cccnc2)C1 (centres undefined) -0.256%, Cc1ccc(S(=O)(=O)N2[C@@H](c3ccc(Br)cc3)C(C(=O)O)=C[C@H]2CC2CCCC2)cc1 0.199%, CCN(CC)C(=O)CSC(Nc1cccc(F)c1)=C(C#N)C#N -0.267%, Cc1ccc(NC(=O)Nc2cccc(C(F)(F)F)c2)nc1 -0.7%, O=C(NCC(=O)N(c1ccccc1)C(C(=O)NCC1CCCO1)c1ccccc1)c1cccs1 (centres undefined) 0.303%, O=C(CSCc1ccc(Cl)cc1)N1CCCCC1 0.62%, O=C1CC(c2ccccc2)C(=O)N1c1cccc(O)c1 (centres undefined) 0.541%, Cc1nn(CCOc2ccccc2)c(=O)n1-c1ccccc1F 0.758%, Oc1c(Cl)cc(Cl)c(Cl)c1Cc1c(O)c(Cl)cc(Cl)c1Cl -3.98%, CC(Oc1ccccc1[N+](=O)[O-])C(=O)N/N=C/c1ccoc1 (centres undefined) 0.0127%
